# According to PubChem BioAssay (Tox21):
# Calls of active or inactive are those of the source. Entries that show only a call come without a potency. The call rests on the fitted dose curve.
# Target: Acetylcholinesterase (Homo sapiens) (UniProt P22303)
# Experiment: Acetylcholinesterase (AChE) small molecule antagonists: enzyme-based qHTS assay with human liver microsomes (AID 1347399); further: nearly all actives have a fitted effect of over 60% in size
# Settings: Potency: qHTS inhibition; outcome: qHTS inhibition; series mostly up to 115 µM
# From the text: National Center for Advancing Translational Sciences [NCATS]
# Division of Preclinical Innovation [DPI]
# U.S. Environmental Protection Agency [EPA]
# National Institutes of Environmental Health Sciences [NIEHS]
# National Toxicology Program [NTP]
# U.S. Food and Drug Administration [FDA]
# Acetylcholinesterase (AChE) is the primary cholinesterase in the body that hydrolyzes a key neurotransmitter, acetylcholine. Inhibition of AChE activity can lead to neurotoxicity. The known inhibitors include organophosphorous pesticides (OP), chemical warfare agents, drugs, and various phytochemicals. Some compounds like OP compounds may need metabolic activation to be active AChE inhibitors. The cytochrome P450 (CYP) superfamily in the human microsomes is responsible for the metabolism of various endogenous and exogenous compounds.
# An enzyme-based assay with the recombinant human AChE, human liver microsomes and Amplite Colormetric acetylcholinesterase assay kit (AAT Bioquest, Sunnyvale, CA) was used to evaluate compounds in the Tox21 10K library that need metabolic activation for AChE inhibition. The assay uses 5, 5-dithiobis-(2-nitrobenzoic acid) (DTNB) to quantify the thiocholine produced from the hydrolysis of acetylthiocholine by AChE.
# Tox21 Assay Protocol Summary:
# For the enzyme-based AChE assay with microsomes addition, a mixture of human AChE (50 mU/mL) and human liver microsomes (0.25 mg/mL, final concentration) in 3 uL/well was dispensed into black, clear-bottom 1536-well plates using a Multidrop Combi dispenser (Thermo Scientific, MA). Then, 23 nL of compound or DMSO (vehicle control) was transferred into the assay plates by a Pintool Station (Wako Automation, CA). Following compound addition, 1 uL of NADPH (0.25 mg/mL, final concentration) was transferred to the assay plate by a Flying Reagent Dispenser (Beckman Coulter, CA). The plates were incubated for 30 min at 37 C and 5% CO2, followed by the addition of 4 uL of colorimetric detection cocktail solution (DTNB, acetylthiocholine) into each well using a Flying Reagent Dispenser (Beckman Coulter, CA) and then 10 min incubation at room temperature.
# Chain of Acetylcholinesterase (Homo sapiens) (P22303 whole entry, looked up): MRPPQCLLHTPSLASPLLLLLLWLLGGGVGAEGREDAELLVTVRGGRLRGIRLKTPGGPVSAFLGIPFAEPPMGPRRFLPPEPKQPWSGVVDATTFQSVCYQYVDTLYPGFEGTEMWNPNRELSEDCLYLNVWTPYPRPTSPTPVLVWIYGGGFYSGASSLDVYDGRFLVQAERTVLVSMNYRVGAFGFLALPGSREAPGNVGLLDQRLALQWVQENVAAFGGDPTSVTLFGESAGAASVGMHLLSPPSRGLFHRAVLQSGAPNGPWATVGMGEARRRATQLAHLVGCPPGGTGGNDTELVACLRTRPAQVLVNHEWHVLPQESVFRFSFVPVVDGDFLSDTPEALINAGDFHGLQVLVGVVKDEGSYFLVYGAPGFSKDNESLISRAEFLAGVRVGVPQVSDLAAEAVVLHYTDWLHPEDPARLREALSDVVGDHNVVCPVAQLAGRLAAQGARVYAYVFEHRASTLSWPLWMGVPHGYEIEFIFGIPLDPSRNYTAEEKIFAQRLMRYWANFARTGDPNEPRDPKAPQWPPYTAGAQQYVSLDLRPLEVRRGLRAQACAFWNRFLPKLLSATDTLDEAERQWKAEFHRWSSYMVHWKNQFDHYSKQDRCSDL
SMILES,Potency,outcome
O=C(N/N=C/c1ccc([N+](=O)[O-])o1)c1cc([N+](=O)[O-])cc([N+](=O)[O-])c1O,inactive,
CCCCC1C(=O)NC(=O)N(C2CCCCC2)C1=O (stereo not given),inactive,
C[N+](C)(C)CC1CO1 (stereo not given),inactive,
CC(Cl)C(=O)O (stereo not given),inactive,
Nc1ccc2c(c1)Cc1ccccc1-2,inactive,
FC(Cl)(Cl)C(F)(Cl)Cl,inactive,
C=CCSSCC=C,inactive,
CCOc1cccc(C2(N3CCN(c4ccccc4)CC3)CCC(C)CC2)c1 (stereo not given),,inactive
C[Si](Cn1cncn1)(c1ccc(F)cc1)c1ccc(F)cc1,inactive,
CC(C)(C)OOC(C)(C)CCC(C)(C)OOC(C)(C)C,inactive,
COC(=O)C1(O)c2ccccc2-c2ccccc21,inactive,
CN1C(=O)CN=C(c2ccccc2)c2cc([N+](=O)[O-])ccc21,inactive,
COc1ccc(C(=O)c2c(C)n(CCN3CCOCC3)c3ccccc23)cc1,inactive,
CCOP(=S)(OCC)SCSc1cc(Cl)ccc1Cl,inactive,
COc1ccc(C(O)(c2cncnc2)C2CC2)cc1 (stereo not given),inactive,
COCc1cnc(C2=NC(C)(C(C)C)C(=O)N2)c(C(=O)O)c1 (stereo not given),inactive,
C=CC(=O)NC(C)(C)CC(C)=O,inactive,
CC[N+]1(CCOC(=O)C(O)(c2ccccc2)c2ccccc2)CCCCC1,inactive,
CCOP(=O)(SC(C)CC)N1CCSC1=O (stereo not given),inactive,
Nc1ccccc1C(=O)OCC(O)CO (stereo not given),inactive,

SMILES,Potency,outcome
CC(C)(C#N)C(C)(C)C#N,inactive,
CC1(C)CC(=O)CC(C)(C)N1[O],inactive,
CC(C)(C)NCC(O)c1cc(Cl)c(N)c(C(F)(F)F)c1 (stereo not given),inactive,
SCc1ccccc1,inactive,
CCNC(=O)NC(=O)/C(C#N)=N/OC,inactive,
O=C(O)C(F)(F)C(F)(F)C(F)(F)C(F)(F)C(F)(F)C(F)(F)C(F)(F)C(F)(F)F,inactive,
O=C(NC(=O)c1cc(F)c(F)cc1Cl)Nc1cc(F)ccc1N1CCC(C(=O)O)CC1,inactive,
CCc1cnc(C2=NC(C)(C(C)C)C(=O)N2)c(C(=O)O)c1 (stereo not given),inactive,
Cc1cnc(C2=NC(C)(C(C)C)C(=O)N2)c(C(=O)O)c1 (stereo not given),inactive,
O=P(OCC(Br)CBr)(OCC(Br)CBr)OCC(Br)CBr (stereo not given),inactive,
CCN(C(C)=O)c1cccc(-c2ccnc3c(C#N)cnn23)c1,inactive,
O=C(O)c1cc(Cl)ccc1Cl,inactive,
C[N+]1(CCC(C(N)=O)(c2ccccc2)c2ccccc2)CCCCC1,inactive,
CCCC1CCCCN1 (stereo not given),inactive,
O=C(Cc1ccccc1)c1ccccc1,inactive,
O=C1NC(=O)C(=O)C(=O)N1,inactive,
CN(C)C(=O)Nc1cccc(OC(=O)NC(C)(C)C)c1,inactive,
CC(C)C1(C)N=C(c2ncccc2C(=O)O)NC1=O (stereo not given),inactive,
CCC1(CCC(C)C)C(=O)NC(=O)NC1=O,inactive,
O=C(CCl)CCl,inactive,
